Among the test systems are NCI-H23 lung; NCI-H226 lung; NCI-H322M lung; HOP-62 NSCLC; NCI-H460 lung; HOP-92 NSCLC; NCI-H522 lung; 786-0 renal; COLO 205 colon; A549/ATCC NSCLC.
Common to all, as to assay: NCI-60 one-dose screen, 48 h (100 = growth as untreated, 0 = no growth, -100 = all killed)
Common to all, as to details: 10 µM unless noted

The structures appear in SMILES notation. About 83,000 compounds went through this panel and 20% of them were active in at least one assay; those are over-represented in the sample as a whole.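 Step 1: grow cells in 96-well plates. Step 2: add test compound at a single concentration. Step 3: incubate 48 h. Step 4: record percent growth.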 Unmarked numbers belong to inactive results. The source made the active and inactive calls. The calls were made as follows: active = growth percent below 10; inactive = the rest.

Regarding `O=C1OC(c2ccccc2)C(O)=C1c1ccccc1` (configuration not stated), the growth is 115% in the assay on NCI-H23 lung; 100% with NCI-H226 lung; 130% in the assay with NCI-H322M lung; 122% in the assay on HOP-62 NSCLC; 113% in the assay with NCI-H460 lung; 96.4% in the assay with HOP-92 NSCLC. Moreover, the results for the growth with NCI-H522 lung, in the assay on 786-0 renal and in the assay with COLO 205 colon were 110%, 116% and 120%, respectively.

For the compound `C=C(C)C(=O)Nc1ccc(NC(C)C)cc1`, the growth is 113% in the assay on NCI-H23 lung; 131% in the assay on NCI-H226 lung; 150% in the assay on NCI-H322M lung; 104% in the assay with HOP-62 NSCLC; 139% with NCI-H460 lung; 143% with HOP-92 NSCLC. The growth is 159% with NCI-H522 lung, 112% in the assay with A549/ATCC NSCLC, 96.8% with 786-0 renal and 148% in the assay with COLO 205 colon.

For the compound `O=CNc1ccc2c(c1)Cc1cccc(NC=O)c1-2`, the growth in the assay with NCI-H23 lung was 95.6%; in the assay with NCI-H226 lung, 83.6%; with NCI-H322M lung it was 106%; in the assay on HOP-62 NSCLC it was 100%; in the assay with NCI-H460 lung it was 95.8%; in the assay on HOP-92 NSCLC, 97.7%. Further, the growth was 82.2% in the assay with NCI-H522 lung, 104% with 786-0 renal and 99.9% in the assay with COLO 205 colon.

Take `O=C(C(=O)c1ccc2c(c1)OCO2)c1ccc2c(c1)OCO2`: the growth in the assay on NCI-H23 lung was 111%; in the assay with NCI-H226 lung, 99.9%; in the assay with NCI-H322M lung, 122%; with HOP-62 NSCLC it was 101%; in the assay on NCI-H460 lung, 96.6%; with HOP-92 NSCLC, 101%. Moreover, the results for the growth in the assay on NCI-H522 lung, with 786-0 renal and in the assay on COLO 205 colon were 102%, 109% and 109%, respectively.

For the compound `NC(N)=N/N=C(/c1ccccc1)c1ccc(F)cc1`, the growth was 3.78% (active) in the assay with NCI-H23 lung; 8.06% (active) with NCI-H226 lung; 39.3% in the assay with NCI-H322M lung; 19.7% in the assay with HOP-62 NSCLC; 6.84% (active) with NCI-H460 lung; -16.9% (active) in the assay with HOP-92 NSCLC. The values for the growth with NCI-H522 lung, with 786-0 renal and with COLO 205 colon were -44.8% (active), 18.6% and -47% (active), respectively.

Consider `COc1ccccc1NS(=O)(=O)c1ccc2oc(SC(C)C)nc2c1`, for which the growth in the assay on NCI-H23 lung is 61%; with NCI-H226 lung it was 53.8%; in the assay on NCI-H322M lung it was 99.7%; with HOP-62 NSCLC, 97.3%; in the assay with NCI-H460 lung, 77.2%; in the assay with HOP-92 NSCLC, 79.4%. For the same compound, the growth is 65.6% with NCI-H522 lung, 75.9% with A549/ATCC NSCLC, 64.2% in the assay on 786-0 renal and 109% in the assay with COLO 205 colon.

As for `CN(C)C(=S)N=Nc1c(O)[nH]c2ccccc12`, the growth was 28.2% in the assay with NCI-H23 lung; 4.04% (active) with NCI-H226 lung; 24.6% in the assay with NCI-H322M lung; 10.9% in the assay on HOP-62 NSCLC; -4.55% (active) with NCI-H460 lung; -6.97% (active) in the assay with HOP-92 NSCLC. Moreover, the growth with NCI-H522 lung is 27.4%; with A549/ATCC NSCLC, -10.6% (active); in the assay on 786-0 renal, 8.93% (active); in the assay on COLO 205 colon it was 19.7%.

As for `Cc1[nH]c(-c2ccc3cc[nH]c3c2)c2c1C(=O)CCCC2`, the growth in the assay on NCI-H23 lung is 49.3%; in the assay on NCI-H226 lung, 52.4%; in the assay with NCI-H322M lung, 50.4%; with HOP-62 NSCLC it was 32.3%; in the assay on NCI-H460 lung it was 66.8%; in the assay on HOP-92 NSCLC it was 37.1%. Also, the growth is 37% in the assay with NCI-H522 lung, 51.9% in the assay with A549/ATCC NSCLC, 50.5% in the assay with 786-0 renal and 40.6% in the assay with COLO 205 colon.

Consider `C=C1c2nc3ccccc3n2C=C(c2cccc(Cl)c2)N1Cc1ccc(OC)cc1`, for which the growth in the assay on NCI-H23 lung is 29.4%; with NCI-H226 lung, 94.1%; in the assay with NCI-H322M lung it was 44.6%; with HOP-62 NSCLC it was 41.2%; with NCI-H460 lung it was 4.58% (active); in the assay on HOP-92 NSCLC it was 77.9%. Besides, the growth in the assay with NCI-H522 lung was -10.9% (active); with A549/ATCC NSCLC, 14.3%; with 786-0 renal, 35.5%; in the assay with COLO 205 colon it was 95%.

As for `Oc1ccccc1-c1nnc(CNc2ccc(Cl)cc2)o1`, the growth in the assay on NCI-H23 lung is 34.8%; in the assay on NCI-H226 lung, 30.1%; with NCI-H322M lung it was 32%; in the assay with HOP-62 NSCLC, 25.7%; in the assay on NCI-H460 lung, 7.25% (active); in the assay on HOP-92 NSCLC, 52.5%. Besides, the growth in the assay on NCI-H522 lung was 25.9%; in the assay on A549/ATCC NSCLC, 20.9%; with 786-0 renal it was 36.7%; in the assay with COLO 205 colon, 14.8%.

For the compound `COc1cc(/C=C/C(=O)c2cccnc2Nc2ccc(F)cc2)cc(OC)c1OC`, the growth is 40.2% with NCI-H23 lung; 43% with NCI-H226 lung; 103% in the assay on NCI-H322M lung; 43.6% with HOP-62 NSCLC; 22.5% in the assay with NCI-H460 lung; 37.7% in the assay with HOP-92 NSCLC. For the same compound, the growth is 29.7% with NCI-H522 lung, 70.3% in the assay with 786-0 renal and 83.9% in the assay with COLO 205 colon.

With `CCNc1ncnc2c1cnn2C1CCCO1` (configuration not stated), the growth in the assay on NCI-H23 lung is 118%; in the assay on NCI-H226 lung it was 94.2%; with NCI-H322M lung it was 109%; in the assay on HOP-62 NSCLC, 99.4%; in the assay with NCI-H460 lung, 105%; in the assay with HOP-92 NSCLC, 60.9%. In addition, the growth in the assay with NCI-H522 lung was 111%; with 786-0 renal, 109%; with COLO 205 colon, 105%.

Turning to `COc1ccc(/C=C2\Oc3cc(OCCCCN4CCCC4)ccc3C2=O)cc1`, the growth is 83.3% with NCI-H23 lung; 94.5% in the assay on NCI-H226 lung; 98.6% in the assay on NCI-H322M lung; 91.7% in the assay on HOP-62 NSCLC; 1.37% (active) in the assay with NCI-H460 lung; 73.7% in the assay on HOP-92 NSCLC. The growth with NCI-H522 lung is 91.9%; in the assay on 786-0 renal, 85.2%; with COLO 205 colon, 86.4%.

For `COc1ccc(-c2nc(SCC(=O)Nc3ccc(C(=O)/C=C/c4ccc(Cl)cc4)cc3)[nH]c(=O)c2C#N)cc1`, the growth is 85.4% in the assay with NCI-H23 lung; 96.3% in the assay on NCI-H226 lung; 88.8% with NCI-H322M lung; 100% with HOP-62 NSCLC; 99.1% with NCI-H460 lung; 81.7% in the assay on HOP-92 NSCLC. Besides, the growth is 77.4% with NCI-H522 lung, 105% in the assay on 786-0 renal and 86.8% in the assay on COLO 205 colon.
